Test [1] can be described thus: qHTS assay for identifying genotoxic compounds that show differential cytotoxicity against isogenic chicken DT40 cell lines with known DNA damage response pathways - wild type cell line (AID 743012). Note: nearly all actives have a fitted effect of over 60% in size. Note: potency is the fitted concentration of half-maximal effect. Put shortly:
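Viability of DNA repair-proficient chicken DT40 cells was assessed by CellTiter-Glo luminescence following 40 h compound exposure at 37 C/5% CO2.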
Background: Quantitative high-throughput screening tests each substance at several concentrations.

Test [2] in a line: qHTS assay for identifying genotoxic compounds that show differential cytotoxicity against isogenic chicken DT40 cell lines with known DNA damage response pathways - Rev3 mutant cell line (AID 743014). Note: nearly all actives have a fitted effect of over 55% in size. Note: potency is the fitted concentration of half-maximal effect.
Test [3] in a line: qHTS assay for identifying genotoxic compounds that show differential cytotoxicity against isogenic chicken DT40 cell lines with known DNA damage response pathways - Rad54/Ku70 mutant cell line (AID 743015). Note: nearly all actives have a fitted effect of over 60% in size. Note: potency is the fitted concentration of half-maximal effect.
Test [4] in a line: qHTS assay to identify small molecule antagonists of the androgen receptor (AR) signaling pathway - cell viability counter screen (AID 743033; note: nearly all actives have a fitted effect of over 45% in size; note: potency is the fitted concentration of half-maximal effect).
Test [5] can be described thus: qHTS assay to identify small molecule antagonists of the androgen receptor (AR) signaling pathway using the MDA cell line - cell viability counter screen (AID 743041; note: nearly all actives have a fitted effect of over 45% in size; note: potency is the fitted concentration of half-maximal effect). The method, boiled down: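 Viability read by CellTiter-Fluor fluorescence in the same wells as the antagonist screen, added after 15.5 h of a 16 h, 37C exposure. Human breast carcinoma MDA-kb2 AR-luc cells, compounds co-dosed with agonist R1881.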

Test [6] is described as follows: qHTS assay to identify small molecule antagonists of the thyroid receptor (TR) signaling pathway - cell viability counter screen (AID 743064). Note: nearly all actives have a fitted effect of over 50% in size. Note: potency is the fitted concentration of half-maximal effect. The method, boiled down:
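Same-well viability check: GH3.TRE-Luc cells stimulated with 1 nM T3 alongside test compound for 23.5 h, followed by CellTiter-Fluor fluorescence.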

A short description of test [7]: qHTS assay to identify small molecule antagonists of the estrogen receptor alpha (ER-alpha) signaling pathway - cell viability counter screen (AID 743074; calls by dose curve;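 note: HEK293 cells carrying ER-alpha-UAS-bla reporter stimulated with 17beta-estradiol; nearly all actives have a fitted effect of over 45% in size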; note: potency is the fitted concentration of half-maximal effect).
Test [8] in a line: qHTS assay to identify small molecule antagonists of the estrogen receptor alpha (ER-alpha) signaling pathway using the BG1 cell line - cell viability counter screen (AID 743081).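 Note: compound given together with 17beta-estradiol as the ER stimulus; nearly all actives have a fitted effect of over 45% in size.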 Note: potency is the fitted concentration of half-maximal effect.
Another test deals with Aromatase (Homo sapiens) (UniProt P11511). Description: qHTS assay to identify aromatase inhibitors (AID 743083). Note: nearly all actives have a fitted effect of over 55% in size. Note: potency is the fitted concentration of half-maximal effect.
Test [9] deals with Androgen receptor (Homo sapiens) (UniProt P10275). Nature of the test: qHTS assay to identify small molecule antagonists of the androgen receptor (AR) signaling pathway (AID 743035; active = well fitted inhibition curve with a large enough effect in the signal ratio in the repeat runs, not every such curve was filed as active; the % refers to the signal ratio; note: potency is the fitted concentration of half-maximal effect). Put shortly:
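Reporter HEK293 cells were exposed to compounds and R1881 overnight (16 h, 37C); beta-lactamase activity was then quantified by FRET fluorescence.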

The target is the same in test [10]. Nature of the test: qHTS assay to identify small molecule agonists of the androgen receptor (AR) signaling pathway (AID 743036; active = well fitted activation curve with a large enough effect in the signal ratio in the repeat runs, with a control signal flat, not every such curve was filed as active; the % refers to the signal ratio). Put shortly: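 Agonist activity was scored by beta-lactamase reporter fluorescence in stably transfected HEK293 cells exposed to compounds for 16 h at 37C and 5% CO2. Substrate loading took 2 h at room temperature.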
For test [11] the target is unchanged. Nature of the test: qHTS assay to identify small molecule agonists of the androgen receptor (AR) signaling pathway using the MDA cell line (AID 743040; note: nearly all actives have a fitted effect of over 20% in size). The method, boiled down: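 Luciferase agonist assay: 16 h compound exposure at 37C without CO2 in MDA-kb2 AR-luc cells, whose MMTV promoter responds to both AR and GR. Luminescence measured after 30 min room-temperature incubation with ONE-Glo.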

Test [12] shares this target. Description: qHTS assay to identify small molecule antagonists of the androgen receptor (AR) signaling pathway using the MDA cell line (AID 743042; note: nearly all actives have a fitted effect of over 55% in size; note: potency is the fitted concentration of half-maximal effect). Put shortly:
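Antagonist mode: compounds plus R1881 agonist added to MDA-kb2 AR-luc cells, incubated 16 h at 37C. Luciferase reporter luminescence quantified, with multiplexed CellTiter-Fluor readout for cell viability.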

A short description of test [13]: qHTS assay to identify small molecule antagonists of the thyroid receptor (TR) signaling pathway (AID 743065). Note: nearly all actives have a fitted effect of over 55% in size. Note: potency is the fitted concentration of half-maximal effect. Put shortly: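 Antagonism measured as loss of luciferase signal in GH3 cells stably carrying a TRE-luciferase reporter, co-treated with compound and T3 (1 nM final) for 23.5 h at 37 C. Viability was read in the same well by CellTiter-Fluor.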
The test system of test [14] is thyroid hormone receptor (rat, GH3 cells). Nature of the test: qHTS assay to identify small molecule agonists of the thyroid receptor (TR) signaling pathway (AID 743066; calls by dose curve).
For test [15], the target named is Estrogen receptor (Homo sapiens) (UniProt P03372). Nature of the test: qHTS assay to identify small molecule antagonists of the estrogen receptor alpha (ER-alpha) signaling pathway (AID 743069; active = well fitted curve in the direction sought with a large enough effect in the signal ratio in the repeat runs, not every such curve was filed as active; the % refers to the signal ratio). The method, boiled down: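 Antagonist mode: compounds in DMSO were co-added with 17beta-estradiol to ER-alpha-bla HEK293 cells (2% charcoal-stripped serum) and left 18 h at 37C. Reporter inhibition was measured as FRET fluorescence after 2 h LiveBLAzer substrate at room temperature.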

Test [16] has the same target. Description: qHTS assay to identify small molecule agonists of the estrogen receptor alpha (ER-alpha) signaling pathway (AID 743075; calls by dose curve;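 note: HEK293 GripTite cells with ER-alpha and UAS-driven beta-lactamase reporter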).
Test [17] shares this target. Description: qHTS assay to identify small molecule agonists of the estrogen receptor alpha (ER-alpha) signaling pathway using the BG1 cell line (AID 743079). Note: nearly all actives have a fitted effect of over 20% in size. Note: potency is the fitted concentration of half-maximal effect.
Test [18] can be described thus: qHTS assay to identify small molecule antagonists of the estrogen receptor alpha (ER-alpha) signaling pathway using the BG1 cell line (AID 743080; calls by dose curve;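 note: BG1 cells stimulated with 17beta-estradiol alongside compound; nearly all actives have a fitted effect of over 25% in size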; note: potency is the fitted concentration of half-maximal effect). Put shortly:
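Readout is ONE-Glo luminescence, taken 30 min at room temperature after reagent addition, preceded by a CellTiter-Fluor viability read; BG1-Luc-4E2 cells had received compound and 17beta-estradiol for 21.5 h at 37 C.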

Test [19] in a line: qHTS assay to identify small molecule antagonists of the glucocorticoid receptor (GR) signaling pathway - cell viability counter screen (AID 720693). Note: nearly all actives have a fitted effect of over 55% in size.

“And” between values parts separate entries of the source, which are not always exact repeats. Identical values can stand only once. Inconclusive results are not listed. Where a structure was tested more than once in an assay, its records may differ in their call. The source made the active and inactive calls. Unless noted, calls come from the whole dose curve; as a rule, active = well fitted curve in the direction sought with a large enough effect in the repeat runs; inconclusive = weak or mixed curves; inactive = no such curve, though single readings can be large; an effect the other way counts as inactive or inconclusive.

Aromatase (Homo sapiens), sequence (P11511 whole entry, looked up): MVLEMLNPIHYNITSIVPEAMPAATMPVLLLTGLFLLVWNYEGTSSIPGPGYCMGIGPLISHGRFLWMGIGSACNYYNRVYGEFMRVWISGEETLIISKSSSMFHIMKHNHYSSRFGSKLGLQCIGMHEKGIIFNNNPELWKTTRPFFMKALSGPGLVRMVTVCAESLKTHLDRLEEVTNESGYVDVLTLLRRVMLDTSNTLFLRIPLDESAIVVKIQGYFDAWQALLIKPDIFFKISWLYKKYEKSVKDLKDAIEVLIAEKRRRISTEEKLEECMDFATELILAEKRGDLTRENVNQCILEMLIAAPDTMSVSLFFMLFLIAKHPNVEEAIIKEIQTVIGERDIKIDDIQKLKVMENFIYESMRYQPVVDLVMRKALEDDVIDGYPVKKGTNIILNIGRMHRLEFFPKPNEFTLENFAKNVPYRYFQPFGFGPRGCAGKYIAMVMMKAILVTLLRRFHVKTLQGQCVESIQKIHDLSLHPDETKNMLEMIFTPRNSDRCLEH
Estrogen receptor (Homo sapiens), sequence (P03372 whole entry, looked up): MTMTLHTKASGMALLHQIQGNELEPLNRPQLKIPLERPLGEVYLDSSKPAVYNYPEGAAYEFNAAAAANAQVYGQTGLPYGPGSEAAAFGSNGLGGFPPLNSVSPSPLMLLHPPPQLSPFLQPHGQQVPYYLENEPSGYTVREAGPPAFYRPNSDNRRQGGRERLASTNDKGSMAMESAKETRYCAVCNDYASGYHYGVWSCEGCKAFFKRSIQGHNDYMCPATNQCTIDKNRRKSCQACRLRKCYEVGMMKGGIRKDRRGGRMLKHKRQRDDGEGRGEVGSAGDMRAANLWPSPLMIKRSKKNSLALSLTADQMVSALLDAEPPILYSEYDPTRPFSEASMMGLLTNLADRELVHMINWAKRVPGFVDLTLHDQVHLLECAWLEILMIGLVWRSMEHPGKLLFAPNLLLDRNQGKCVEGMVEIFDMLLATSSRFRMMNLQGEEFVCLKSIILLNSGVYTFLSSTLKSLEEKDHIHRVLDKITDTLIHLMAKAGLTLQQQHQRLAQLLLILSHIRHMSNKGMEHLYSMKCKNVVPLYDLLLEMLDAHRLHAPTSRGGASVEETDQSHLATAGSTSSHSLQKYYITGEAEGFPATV
Androgen receptor (Homo sapiens), sequence (P10275 whole entry, looked up): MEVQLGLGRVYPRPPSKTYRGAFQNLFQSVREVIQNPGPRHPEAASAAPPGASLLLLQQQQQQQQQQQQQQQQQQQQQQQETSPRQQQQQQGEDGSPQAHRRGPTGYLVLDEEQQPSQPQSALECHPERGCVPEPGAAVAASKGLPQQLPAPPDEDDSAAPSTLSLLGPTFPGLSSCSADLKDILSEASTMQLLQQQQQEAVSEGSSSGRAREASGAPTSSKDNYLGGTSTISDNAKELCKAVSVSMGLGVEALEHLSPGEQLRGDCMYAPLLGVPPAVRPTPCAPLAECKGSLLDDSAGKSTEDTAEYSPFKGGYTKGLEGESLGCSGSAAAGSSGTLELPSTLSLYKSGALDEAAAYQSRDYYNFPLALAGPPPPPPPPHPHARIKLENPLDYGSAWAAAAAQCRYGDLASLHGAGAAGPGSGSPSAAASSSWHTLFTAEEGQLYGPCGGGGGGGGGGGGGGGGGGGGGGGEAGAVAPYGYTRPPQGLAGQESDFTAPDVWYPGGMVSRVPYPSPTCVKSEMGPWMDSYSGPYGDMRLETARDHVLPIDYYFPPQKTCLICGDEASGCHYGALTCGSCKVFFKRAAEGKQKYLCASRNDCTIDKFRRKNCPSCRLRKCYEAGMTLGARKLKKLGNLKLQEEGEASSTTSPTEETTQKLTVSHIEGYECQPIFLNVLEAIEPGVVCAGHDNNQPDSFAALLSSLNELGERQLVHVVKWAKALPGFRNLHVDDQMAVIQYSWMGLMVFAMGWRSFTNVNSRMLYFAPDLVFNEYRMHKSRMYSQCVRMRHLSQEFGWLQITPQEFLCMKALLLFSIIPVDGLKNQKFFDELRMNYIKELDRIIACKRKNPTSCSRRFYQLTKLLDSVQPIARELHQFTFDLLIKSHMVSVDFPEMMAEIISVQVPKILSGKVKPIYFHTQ

Consider `Cc1ncc(C[n+]2csc(CCOP(=O)(O)O)c2C)c(N)n1`, for which the Potency entry in [1], in test [2], in test [3], in test [4], in test [5] and in test [6] was “inactive” each time. The Potency result (in test [7]; in [8]; with Aromatase (Homo sapiens)) was “inactive” each time.

Consider `Cc1cc(=O)c(C(=O)N[C@@H](C(=O)N[C@@H]2C(=O)N3C(C(=O)O)=C(CSc4nnnn4C)CS[C@H]23)c2ccc(O)cc2)c[nH]1`, for which the Potency entry in test [1], in test [2], in [3], in test [4], in test [9] and in test [10] was “inactive” in each case. In addition, the Potency result in [11], in test [5], in test [12], in test [6], in test [13] and in [14] was “inactive” each time. The Potency result (in test [15]; in [7]; in test [16]; in test [18]; in test [8]; with Aromatase (Homo sapiens)) was “inactive” in each case. Moreover, the Potency in [17] was 23.7 µM (active).

As to `CC(C)CCC[C@@H](C)[C@H]1CC[C@H]2[C@@H]3CC=C4C[C@@H](O)CC[C@]4(C)[C@H]3CC[C@]12C`, the Potency result in test [1], in [2], in test [3], in test [4], in test [5] and in test [6] was “inactive” in each case. Further, the Potency entry in [13], in test [14], in [15], in test [7], in test [16] and in test [17] was “inactive” each time. Besides, the Potency result (in test [18]; in test [8]; with Aromatase (Homo sapiens)) was “inactive” throughout.

Turning to `C=C1C(CCl)(CCl)C2(Cl)C(Cl)C(Cl)C1(Cl)C2(Cl)Cl` (centres undefined), the Potency is 4.73 µM (active) and 30.3 µM (active) in test [1]; 2.98 µM (active) and 4.28 µM (active) in [2]; 5.96 µM (active) and 17 µM (active) in [3]; “inactive and 54.3 µM (active)” in test [4]; 26.6 µM (active) in test [12]; 5.96 µM (active) and 67.8 µM (active) in [6]. The Potency is 5.31 µM (active) and 48 µM (active) in test [13]; 23.9 µM (active) in test [7]; 29.8 µM (active) and 60.4 µM (active) in the test with Aromatase (Homo sapiens). Also, the Potency result in test [11], in [5], in test [14] and in test [8] was “inactive” throughout.

Consider `CCc1ncnc2cc(OC)c(OC)cc12`, for which the Potency result in test [1], in test [2], in test [3], in test [4], in [9] and in test [11] was “inactive” each time. In addition, the Potency result in test [5], in [12], in test [6], in test [13], in test [14] and in test [15] was “inactive” in each case. For the same molecule, the Potency entry (in test [7]; in [16]; in test [17]; in test [18]; in [8]; in the test with Aromatase (Homo sapiens)) was “inactive” in each case.

Consider `CCCCCCCCCCCCCCCCC(C(=O)O)C(O)(CC(=O)O)C(=O)O` (centres undefined), for which the Potency result in test [1], in test [2], in [3], in test [4], in test [11] and in test [5] was “inactive” each time. Besides, the Potency result (in [12]; in [17]; in test [18]; in test [8]; with Aromatase (Homo sapiens)) was “inactive” in each case. The Potency in test [6] was 26.6 µM (active); in test [13] it was 26.6 µM (active); in test [7], 26.8 µM (active).

For `Cc1cc(Br)ccc1NC(=O)CCl`, the Potency is 5.45 µM (active) in [1]; 5.45 µM (active) in test [2]; 1.54 µM (active) in test [3]; 24.5 µM (active) in test [4]; 48.6 µM (active) in [5]; 21.7 µM (active) in test [6]. The Potency in test [13] was 19.3 µM (active); with Aromatase (Homo sapiens), 30.6 µM (active). In addition, the Potency result in test [14] and in [16] was “inactive” each time.

For the molecule `CC/C=C\C/C=C\C/C=C\C/C=C\C/C=C\C/C=C\CCC(=O)O`, the Potency entry in [19], in test [5], in [6], in [14], in [15] and in test [7] was “inactive” in each case. In addition, the Potency entry (in test [16]; in test [17]; in test [18]; in test [8]; in the test with Aromatase (Homo sapiens)) was “inactive” each time.

As for `CCN1\C(=C/C=C/C=C/c2sc3ccccc3[n+]2CC)Sc2ccccc21`, the Potency was 133 nM (active) and 298 nM (active) in test [1]; 237 nM (active) and 841 nM (active) in [2]; 168 nM (active) and 335 nM (active) in test [3]; 2.68 µM (active) and 8.49 µM (active) in test [4]; 1.68 µM (active) and 5.96 µM (active) in [5]; 5.96 µM (active) and 7.5 µM (active) in test [6]. The Potency in test [13] is 2.37 µM (active) and 4.22 µM (active); in test [7] it was 67.4 nM (active) and 1.69 µM (active); in test [18] it was 1.88 µM (active); in test [8], 11.9 µM (active); in the test with Aromatase (Homo sapiens) it was 5.96 µM (active) and 10.6 µM (active). Further, the Potency entry in test [16] was “inactive”.

Consider `CN[C@H]1CC[C@@H](c2ccc(Cl)c(Cl)c2)c2ccc(S(N)(=O)=O)cc21`, for which the Potency in test [1] was 13.7 µM (active); in test [2], 13.7 µM (active); in test [3] it was 13.7 µM (active); in [4] it was 54.9 µM (active); in [9], 43.6 µM (active); in [12] it was 68.6 µM (active). The Potency in test [6] was 8.63 µM (active); in test [13], 4.33 µM (active); in test [18], 68.6 µM (active); with Aromatase (Homo sapiens) it was 48.6 µM (active). The Potency entry in test [10], in test [11], in [16] and in test [8] was “inactive” throughout.

On to `CC1(C)CCC(NC(=O)[C@@H](N)CCC(=O)O)CC1`, for which the Potency result in [1], in test [2], in test [3], in [4], in [9] and in test [10] was “inactive” in each case. Further, the Potency entry in test [11], in [5], in [12], in test [6], in [13] and in test [14] was “inactive” in each case. Moreover, the Potency entry in [15], in test [7], in [16], in test [17], in [18] and in test [8] was “inactive” in each case. The Potency result with Aromatase (Homo sapiens) was “inactive”.
